# Test results: paper PMC7862700, “An all-to-all approach to the identification of sequence-specific readers for epigenetic DNA modifications on cytosine”
# Key:
# Assay in all cases: DAPPL (digital affinity profiling via proximity ligation, sequencing); 10 mM Tris-HCl pH 7.5, 50 mM NaCl, 1 mM DTT, 4% glycerol, room temperature, 30 min; GST-TFs on glutathione beads, 16-mer random dsDNA library, 0.1% formaldehyde crosslink after washing; high values mean tight binding
# FLI1 = molecular target: T1, FLI1 (Homo sapiens, UniProt Q01543 1-452); conditions: protein: recombinant; tags: N-terminal GST; dsDNA, one strand shown
# T1 sequence: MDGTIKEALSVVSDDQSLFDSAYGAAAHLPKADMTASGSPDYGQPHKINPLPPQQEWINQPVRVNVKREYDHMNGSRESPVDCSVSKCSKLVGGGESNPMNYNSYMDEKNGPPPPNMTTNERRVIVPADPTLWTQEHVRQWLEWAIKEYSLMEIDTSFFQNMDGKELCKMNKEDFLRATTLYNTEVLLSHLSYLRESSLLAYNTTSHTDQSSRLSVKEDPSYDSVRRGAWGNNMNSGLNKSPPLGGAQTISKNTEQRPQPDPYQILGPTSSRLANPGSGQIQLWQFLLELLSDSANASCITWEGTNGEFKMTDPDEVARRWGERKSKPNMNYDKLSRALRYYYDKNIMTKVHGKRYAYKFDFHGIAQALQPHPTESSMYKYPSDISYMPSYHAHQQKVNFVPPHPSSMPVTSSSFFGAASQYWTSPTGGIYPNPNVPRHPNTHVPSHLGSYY
# How it was run: (§1)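 Human transcription factors carrying a GST fusion were produced in yeast, bound to glutathione beads, tagged with DNA barcodes and pooled together with a tag-only sample. Each pool was held with 200 nmole of a random double-stranded 16-mer DNA library in Tris/NaCl/DTT/glycerol buffer for 30 min at room temperature, then washed, crosslinked in 0.1% formaldehyde, proximity-ligated with BsaI/T4 ligase (1 h, 37 °C), PCR-amplified and sequenced on an Illumina NextSeq500. Binding signal is the read frequency of each hexamer for a given factor divided by its frequency in the tag-only sample.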
# ELK1 = molecular target: T2, ELK1 (Homo sapiens, UniProt P19419 1-428); conditions: protein: recombinant; tags: N-terminal GST; dsDNA, one strand shown
# T2 sequence: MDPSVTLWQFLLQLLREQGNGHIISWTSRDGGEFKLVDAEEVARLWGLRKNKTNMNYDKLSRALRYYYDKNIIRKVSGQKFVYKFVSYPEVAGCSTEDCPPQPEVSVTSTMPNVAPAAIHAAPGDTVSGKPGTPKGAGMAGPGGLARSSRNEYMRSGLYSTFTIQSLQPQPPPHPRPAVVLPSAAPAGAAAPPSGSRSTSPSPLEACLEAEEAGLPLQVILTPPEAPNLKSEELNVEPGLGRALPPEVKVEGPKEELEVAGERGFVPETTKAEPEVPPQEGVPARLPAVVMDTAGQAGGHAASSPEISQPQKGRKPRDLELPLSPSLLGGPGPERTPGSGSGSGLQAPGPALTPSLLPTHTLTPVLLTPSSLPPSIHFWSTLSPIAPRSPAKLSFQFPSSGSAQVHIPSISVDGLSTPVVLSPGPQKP
# How it was run: as §1
# GABPA = molecular target: T3, GABPA (Homo sapiens, UniProt Q06546 1-454); conditions: protein: recombinant; tags: N-terminal GST; dsDNA, one strand shown
# T3 sequence: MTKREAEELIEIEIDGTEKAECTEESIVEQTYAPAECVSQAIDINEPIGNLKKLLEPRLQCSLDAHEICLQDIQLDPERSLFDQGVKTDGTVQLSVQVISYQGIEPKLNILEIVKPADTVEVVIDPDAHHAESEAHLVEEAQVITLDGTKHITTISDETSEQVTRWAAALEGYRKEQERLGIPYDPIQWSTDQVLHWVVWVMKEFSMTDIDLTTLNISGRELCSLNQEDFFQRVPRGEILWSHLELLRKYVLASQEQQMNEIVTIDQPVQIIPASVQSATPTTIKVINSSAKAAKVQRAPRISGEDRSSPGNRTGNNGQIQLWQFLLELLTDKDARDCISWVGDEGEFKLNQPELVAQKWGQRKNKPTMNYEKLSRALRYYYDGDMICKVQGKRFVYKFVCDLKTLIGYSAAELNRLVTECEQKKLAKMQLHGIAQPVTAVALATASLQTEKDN
# How it was run: as §1
# ERG = molecular target: T4, ERG (Homo sapiens, UniProt P11308 1-479); conditions: protein: recombinant; tags: N-terminal GST; dsDNA, one strand shown
# T4 sequence: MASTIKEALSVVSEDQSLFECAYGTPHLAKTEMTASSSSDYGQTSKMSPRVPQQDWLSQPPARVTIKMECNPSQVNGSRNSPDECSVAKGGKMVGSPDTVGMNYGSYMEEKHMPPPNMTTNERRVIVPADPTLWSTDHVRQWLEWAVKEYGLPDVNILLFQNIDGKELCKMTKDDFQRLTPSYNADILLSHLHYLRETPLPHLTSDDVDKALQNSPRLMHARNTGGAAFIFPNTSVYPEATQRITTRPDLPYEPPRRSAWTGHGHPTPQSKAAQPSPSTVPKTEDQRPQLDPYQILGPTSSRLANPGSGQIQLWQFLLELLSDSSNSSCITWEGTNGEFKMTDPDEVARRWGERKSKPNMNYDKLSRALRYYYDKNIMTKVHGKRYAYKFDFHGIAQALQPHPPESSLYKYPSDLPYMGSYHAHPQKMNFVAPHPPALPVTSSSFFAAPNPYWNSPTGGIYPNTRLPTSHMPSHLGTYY
# How it was run: as §1
# ELF1 = ELF1 (Homo sapiens, UniProt P32519 1-619); conditions: protein: recombinant; tags: N-terminal GST; dsDNA, one strand shown
# How it was run: as §1
# EHF = molecular target: T5, EHF (Homo sapiens, UniProt Q9NZC4 1-300); conditions: protein: recombinant; tags: N-terminal GST; dsDNA, one strand shown
# T5 sequence: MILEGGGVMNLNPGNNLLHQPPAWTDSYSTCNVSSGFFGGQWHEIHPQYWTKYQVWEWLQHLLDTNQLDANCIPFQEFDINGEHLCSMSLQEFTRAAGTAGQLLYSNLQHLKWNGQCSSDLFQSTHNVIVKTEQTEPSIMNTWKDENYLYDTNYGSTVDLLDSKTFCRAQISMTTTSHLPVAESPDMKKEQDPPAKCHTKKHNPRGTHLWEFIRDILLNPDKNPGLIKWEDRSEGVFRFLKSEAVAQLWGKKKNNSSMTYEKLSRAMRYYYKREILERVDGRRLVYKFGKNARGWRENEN
# How it was run: as §1
# SPI1 = SPI1 (Homo sapiens, UniProt P17947 1-270); conditions: protein: recombinant; tags: N-terminal GST; dsDNA, one strand shown
# How it was run: as §1
# SPIB = SPIB (Homo sapiens, UniProt Q01892 1-262); conditions: protein: recombinant; tags: N-terminal GST; dsDNA, one strand shown
# How it was run: as §1
# ELK3 = molecular target: T6, ELK3 (Homo sapiens, UniProt P41970 1-407); conditions: protein: recombinant; tags: N-terminal GST; dsDNA, one strand shown
# T6 sequence: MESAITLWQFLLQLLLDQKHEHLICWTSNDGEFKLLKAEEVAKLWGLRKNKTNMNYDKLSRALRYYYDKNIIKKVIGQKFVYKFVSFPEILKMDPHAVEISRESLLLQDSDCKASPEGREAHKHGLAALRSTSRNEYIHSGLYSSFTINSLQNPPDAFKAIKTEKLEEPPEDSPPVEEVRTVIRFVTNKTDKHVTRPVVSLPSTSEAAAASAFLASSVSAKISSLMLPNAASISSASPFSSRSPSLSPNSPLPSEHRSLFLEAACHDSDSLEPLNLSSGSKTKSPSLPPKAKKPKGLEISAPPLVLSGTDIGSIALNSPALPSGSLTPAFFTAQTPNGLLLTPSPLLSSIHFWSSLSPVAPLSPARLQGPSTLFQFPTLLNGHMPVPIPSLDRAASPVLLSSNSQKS
# How it was run: as §1
# FEV = molecular target: T7, FEV (Homo sapiens, UniProt Q99581 1-238); conditions: protein: recombinant; tags: N-terminal GST; dsDNA, one strand shown
# T7 sequence: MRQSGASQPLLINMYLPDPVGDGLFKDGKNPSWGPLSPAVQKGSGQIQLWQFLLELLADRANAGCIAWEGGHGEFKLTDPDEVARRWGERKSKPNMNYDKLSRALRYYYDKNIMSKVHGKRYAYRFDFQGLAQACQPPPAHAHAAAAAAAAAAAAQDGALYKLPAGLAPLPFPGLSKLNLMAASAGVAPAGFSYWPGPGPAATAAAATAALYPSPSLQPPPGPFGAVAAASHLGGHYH
# How it was run: as §1
# ETV5 = ETV5 (Homo sapiens, UniProt P41161 1-510); conditions: protein: recombinant; tags: N-terminal GST; dsDNA, one strand shown
# How it was run: as §1
# HSF1 = HSF1 (Homo sapiens, UniProt Q00613 1-529); conditions: protein: recombinant; tags: N-terminal GST; chain copies: 3; dsDNA, one strand shown
# How it was run: as §1
# SPIC = molecular target: T8, SPIC (Homo sapiens, UniProt Q8N5J4 1-248); conditions: protein: recombinant; tags: N-terminal GST; dsDNA, one strand shown
# T8 sequence: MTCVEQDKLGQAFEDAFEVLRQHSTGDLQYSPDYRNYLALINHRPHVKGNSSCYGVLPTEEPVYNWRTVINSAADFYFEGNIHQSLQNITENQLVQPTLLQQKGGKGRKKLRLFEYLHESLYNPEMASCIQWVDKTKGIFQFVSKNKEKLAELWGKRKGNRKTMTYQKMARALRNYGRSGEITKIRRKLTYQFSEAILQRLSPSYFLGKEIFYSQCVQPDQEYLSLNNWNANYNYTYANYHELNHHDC
# How it was run: as §1
# ELF4 = ELF4 (Homo sapiens, UniProt Q99607 1-663); conditions: protein: recombinant; tags: N-terminal GST; dsDNA, one strand shown
# How it was run: as §1
# ELK4 = molecular target: T9, ELK4 (Homo sapiens, UniProt P28324-2 1-405); conditions: protein: recombinant; tags: N-terminal GST; dsDNA, one strand shown
# T9 sequence: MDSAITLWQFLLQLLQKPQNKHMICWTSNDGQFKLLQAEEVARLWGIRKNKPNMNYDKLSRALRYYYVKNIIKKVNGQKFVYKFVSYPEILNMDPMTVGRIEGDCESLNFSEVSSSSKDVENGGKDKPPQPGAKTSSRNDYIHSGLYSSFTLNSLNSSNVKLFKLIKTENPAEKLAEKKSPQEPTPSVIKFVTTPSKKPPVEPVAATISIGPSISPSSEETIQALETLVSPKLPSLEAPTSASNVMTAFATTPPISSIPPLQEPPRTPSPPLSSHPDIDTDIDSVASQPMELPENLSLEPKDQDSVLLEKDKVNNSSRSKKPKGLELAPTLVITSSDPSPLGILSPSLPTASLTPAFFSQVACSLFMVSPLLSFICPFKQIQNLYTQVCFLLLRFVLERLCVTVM
# How it was run: as §1
# ETV2 = molecular target: T10, ETV2 (Homo sapiens, UniProt O00321 1-342); conditions: protein: recombinant; tags: N-terminal GST; dsDNA, one strand shown
# T10 sequence: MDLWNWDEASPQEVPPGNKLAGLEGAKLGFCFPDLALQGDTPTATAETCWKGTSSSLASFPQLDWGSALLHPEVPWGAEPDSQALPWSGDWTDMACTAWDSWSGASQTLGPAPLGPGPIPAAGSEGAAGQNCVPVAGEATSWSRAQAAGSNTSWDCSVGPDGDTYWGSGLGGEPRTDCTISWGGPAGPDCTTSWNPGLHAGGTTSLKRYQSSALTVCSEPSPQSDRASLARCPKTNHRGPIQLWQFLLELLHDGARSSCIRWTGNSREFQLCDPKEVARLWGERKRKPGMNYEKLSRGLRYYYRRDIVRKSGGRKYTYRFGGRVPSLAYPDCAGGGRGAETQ
# How it was run: as §1
# ELF3 = molecular target: T11, ELF3 (Homo sapiens, UniProt P78545 1-371); conditions: protein: recombinant; tags: N-terminal GST; dsDNA, one strand shown
# T11 sequence: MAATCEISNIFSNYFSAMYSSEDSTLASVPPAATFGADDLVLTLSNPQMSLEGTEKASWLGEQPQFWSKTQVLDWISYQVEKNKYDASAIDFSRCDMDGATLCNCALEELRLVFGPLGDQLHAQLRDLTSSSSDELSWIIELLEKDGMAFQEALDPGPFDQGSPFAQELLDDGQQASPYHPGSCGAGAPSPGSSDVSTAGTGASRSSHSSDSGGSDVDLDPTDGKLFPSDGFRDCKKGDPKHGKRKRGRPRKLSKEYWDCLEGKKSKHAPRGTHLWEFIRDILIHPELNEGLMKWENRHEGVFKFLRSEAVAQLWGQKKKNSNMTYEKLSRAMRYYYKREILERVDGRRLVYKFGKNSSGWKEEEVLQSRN
# How it was run: as §1
# CRX = CRX (Homo sapiens, UniProt O43186 1-299); conditions: protein: recombinant; tags: N-terminal GST; dsDNA, one strand shown
# How it was run: as §1
# ETV1 = ETV1 (Homo sapiens, UniProt P50549 1-477); conditions: protein: recombinant; tags: N-terminal GST; dsDNA, one strand shown
# How it was run: as §1
# HSF1, sequence (Q00613 whole entry): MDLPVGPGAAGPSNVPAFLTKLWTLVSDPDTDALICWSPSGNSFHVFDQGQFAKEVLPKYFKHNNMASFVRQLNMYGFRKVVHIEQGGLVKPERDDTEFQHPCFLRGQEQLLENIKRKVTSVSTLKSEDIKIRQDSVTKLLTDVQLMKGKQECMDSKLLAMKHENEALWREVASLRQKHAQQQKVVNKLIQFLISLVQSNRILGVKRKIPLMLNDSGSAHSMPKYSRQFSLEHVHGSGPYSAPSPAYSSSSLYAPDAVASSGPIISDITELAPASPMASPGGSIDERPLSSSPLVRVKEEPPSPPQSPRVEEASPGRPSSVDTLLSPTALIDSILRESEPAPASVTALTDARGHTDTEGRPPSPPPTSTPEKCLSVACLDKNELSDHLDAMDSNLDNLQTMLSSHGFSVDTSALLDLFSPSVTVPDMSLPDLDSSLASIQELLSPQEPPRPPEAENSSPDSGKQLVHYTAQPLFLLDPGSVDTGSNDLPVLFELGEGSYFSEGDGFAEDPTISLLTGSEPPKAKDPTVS
# ETV1, sequence (P50549 whole entry): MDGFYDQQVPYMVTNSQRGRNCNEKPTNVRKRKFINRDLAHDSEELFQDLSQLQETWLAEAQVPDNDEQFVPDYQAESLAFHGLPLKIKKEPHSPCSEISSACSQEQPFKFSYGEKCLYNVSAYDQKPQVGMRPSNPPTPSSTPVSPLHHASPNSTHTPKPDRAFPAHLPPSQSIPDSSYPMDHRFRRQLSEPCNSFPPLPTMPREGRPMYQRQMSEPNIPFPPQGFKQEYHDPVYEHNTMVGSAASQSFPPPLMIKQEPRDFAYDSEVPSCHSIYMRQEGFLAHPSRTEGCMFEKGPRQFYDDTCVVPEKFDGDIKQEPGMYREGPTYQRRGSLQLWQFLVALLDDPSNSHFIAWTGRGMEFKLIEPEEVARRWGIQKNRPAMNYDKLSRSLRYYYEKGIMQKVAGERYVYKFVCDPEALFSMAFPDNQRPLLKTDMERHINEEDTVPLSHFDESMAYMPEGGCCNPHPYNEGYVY
# ELF4, sequence (Q99607 whole entry): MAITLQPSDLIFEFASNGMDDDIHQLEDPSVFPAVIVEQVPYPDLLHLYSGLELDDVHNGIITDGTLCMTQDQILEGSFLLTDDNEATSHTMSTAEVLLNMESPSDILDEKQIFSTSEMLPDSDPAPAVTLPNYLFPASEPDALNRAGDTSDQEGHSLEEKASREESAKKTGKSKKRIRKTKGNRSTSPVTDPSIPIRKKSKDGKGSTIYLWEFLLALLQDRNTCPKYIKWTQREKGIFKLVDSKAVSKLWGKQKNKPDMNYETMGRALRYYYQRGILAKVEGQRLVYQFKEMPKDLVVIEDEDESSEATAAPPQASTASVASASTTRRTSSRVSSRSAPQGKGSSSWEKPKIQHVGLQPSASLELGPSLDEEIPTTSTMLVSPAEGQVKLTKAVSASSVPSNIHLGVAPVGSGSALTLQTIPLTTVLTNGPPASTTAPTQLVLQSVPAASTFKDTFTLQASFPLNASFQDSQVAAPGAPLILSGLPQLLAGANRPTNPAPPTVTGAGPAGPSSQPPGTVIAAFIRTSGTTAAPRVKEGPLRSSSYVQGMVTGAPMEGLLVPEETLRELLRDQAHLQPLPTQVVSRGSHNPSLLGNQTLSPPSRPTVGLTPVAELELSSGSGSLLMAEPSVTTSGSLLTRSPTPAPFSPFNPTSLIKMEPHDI
# ELF1, sequence (P32519 whole entry): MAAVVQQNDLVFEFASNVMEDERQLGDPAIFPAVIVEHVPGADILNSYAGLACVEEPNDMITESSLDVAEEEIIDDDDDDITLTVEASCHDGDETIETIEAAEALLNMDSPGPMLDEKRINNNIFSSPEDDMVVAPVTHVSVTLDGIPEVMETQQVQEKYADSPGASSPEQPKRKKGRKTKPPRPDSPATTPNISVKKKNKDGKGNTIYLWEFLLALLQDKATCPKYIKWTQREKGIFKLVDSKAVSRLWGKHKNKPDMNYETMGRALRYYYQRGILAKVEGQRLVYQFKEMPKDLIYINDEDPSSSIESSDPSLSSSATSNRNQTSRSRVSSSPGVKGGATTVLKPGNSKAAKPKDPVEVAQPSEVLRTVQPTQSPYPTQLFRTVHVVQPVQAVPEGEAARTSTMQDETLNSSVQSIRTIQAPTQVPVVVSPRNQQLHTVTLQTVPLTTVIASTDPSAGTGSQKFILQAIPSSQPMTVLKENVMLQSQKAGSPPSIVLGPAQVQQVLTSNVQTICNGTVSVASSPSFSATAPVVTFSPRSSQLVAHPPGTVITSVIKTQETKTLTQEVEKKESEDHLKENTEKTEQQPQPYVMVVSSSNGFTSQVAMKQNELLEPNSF
# SPIB, sequence (Q01892 whole entry): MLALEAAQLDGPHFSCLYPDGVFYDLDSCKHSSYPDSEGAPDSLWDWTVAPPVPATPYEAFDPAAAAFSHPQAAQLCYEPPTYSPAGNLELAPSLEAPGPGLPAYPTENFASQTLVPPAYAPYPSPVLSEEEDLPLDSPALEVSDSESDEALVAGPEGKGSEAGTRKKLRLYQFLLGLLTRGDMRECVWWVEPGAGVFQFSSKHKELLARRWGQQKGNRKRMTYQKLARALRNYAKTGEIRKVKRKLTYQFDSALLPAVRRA
# ETV5, sequence (P41161 whole entry): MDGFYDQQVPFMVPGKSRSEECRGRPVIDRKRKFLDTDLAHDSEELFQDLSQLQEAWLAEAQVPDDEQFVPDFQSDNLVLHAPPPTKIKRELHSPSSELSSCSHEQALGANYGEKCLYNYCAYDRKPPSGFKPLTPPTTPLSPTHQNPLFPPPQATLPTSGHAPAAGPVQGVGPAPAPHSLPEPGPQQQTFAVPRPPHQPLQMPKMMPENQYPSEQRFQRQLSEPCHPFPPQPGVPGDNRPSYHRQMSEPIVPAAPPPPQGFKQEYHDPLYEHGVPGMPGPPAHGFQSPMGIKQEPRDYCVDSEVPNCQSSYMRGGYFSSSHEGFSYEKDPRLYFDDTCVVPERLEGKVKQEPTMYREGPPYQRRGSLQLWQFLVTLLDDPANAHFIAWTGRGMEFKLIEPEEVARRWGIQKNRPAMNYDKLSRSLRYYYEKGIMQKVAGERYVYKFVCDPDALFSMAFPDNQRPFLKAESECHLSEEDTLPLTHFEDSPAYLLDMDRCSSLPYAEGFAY
# CRX, sequence (O43186 whole entry): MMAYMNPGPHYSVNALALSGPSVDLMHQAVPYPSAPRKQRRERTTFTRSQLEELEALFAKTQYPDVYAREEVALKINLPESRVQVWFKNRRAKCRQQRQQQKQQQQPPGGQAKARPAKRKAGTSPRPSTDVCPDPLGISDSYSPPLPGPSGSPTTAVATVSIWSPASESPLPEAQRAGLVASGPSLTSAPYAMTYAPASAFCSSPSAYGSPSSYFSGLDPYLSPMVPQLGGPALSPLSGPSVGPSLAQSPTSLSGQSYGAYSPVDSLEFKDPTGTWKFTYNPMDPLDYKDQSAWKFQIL
sequence,measurement,setting,value
TTGTGT,binding signal,FLI1,"1.25 fold enrichment (6-mer frequency, TF over GST control)"
same,binding signal,ELK1,"1.28 fold enrichment (6-mer frequency, TF over GST control)"
same,binding signal,GABPA,"1.15 fold enrichment (6-mer frequency, TF over GST control)"
same,binding signal,ERG,"1.12 fold enrichment (6-mer frequency, TF over GST control)"
same,binding signal,ELF1,"1.18 fold enrichment (6-mer frequency, TF over GST control)"
same,binding signal,EHF,"1.08 fold enrichment (6-mer frequency, TF over GST control)"
same,binding signal,SPI1,"1.09 fold enrichment (6-mer frequency, TF over GST control)"
same,binding signal,SPIB,"1.25 fold enrichment (6-mer frequency, TF over GST control)"
same,binding signal,ELK3,"1.22 fold enrichment (6-mer frequency, TF over GST control)"
same,binding signal,FEV,"1.15 fold enrichment (6-mer frequency, TF over GST control)"
same,binding signal,ETV5,"1.14 fold enrichment (6-mer frequency, TF over GST control)"
same,binding signal,HSF1,"1.05 fold enrichment (6-mer frequency, TF over GST control)"
same,binding signal,SPIC,"1.04 fold enrichment (6-mer frequency, TF over GST control)"
same,binding signal,ELF4,"1.2 fold enrichment (6-mer frequency, TF over GST control)"
same,binding signal,ELK4,"1.28 fold enrichment (6-mer frequency, TF over GST control)"
same,binding signal,ETV2,"1.29 fold enrichment (6-mer frequency, TF over GST control)"
same,binding signal,ELF3,"1.14 fold enrichment (6-mer frequency, TF over GST control)"
same,binding signal,CRX,"1.12 fold enrichment (6-mer frequency, TF over GST control)"
same,binding signal,ETV1,"1.09 fold enrichment (6-mer frequency, TF over GST control)"
